{"source": "PubChem BioAssay AID763", "about": "(NMMLSC, 2007)", "note": "Unmarked numbers belong to inactive results. How the calls were made is not given here."}
{"target": "fMet-Leu-Phe receptor (Homo sapiens) (UniProt P21462)", "sequence (P21462 whole entry, looked up)": "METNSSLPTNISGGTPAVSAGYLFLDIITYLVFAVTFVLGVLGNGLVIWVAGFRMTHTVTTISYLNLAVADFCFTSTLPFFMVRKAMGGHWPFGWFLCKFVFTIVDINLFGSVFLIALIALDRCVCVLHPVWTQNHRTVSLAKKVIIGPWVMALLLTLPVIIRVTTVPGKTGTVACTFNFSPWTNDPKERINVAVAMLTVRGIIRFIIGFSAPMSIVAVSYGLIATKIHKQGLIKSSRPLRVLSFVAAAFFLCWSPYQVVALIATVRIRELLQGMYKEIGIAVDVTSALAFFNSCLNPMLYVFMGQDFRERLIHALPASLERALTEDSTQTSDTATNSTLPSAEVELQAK", "assay": "FPR1 fluorescent ligand binding inhibitors, SAR follow-up, selectivity assay for FPRL1 ligand SAR project, cell-based, single concentration (AID 763)", "details": "FPR1-expressing cells, active compounds read high; at 5.4 µM unless noted"}
{"smiles": "CCC(=O)Nc1cc(-c2cn3cccnc3n2)ccc1OC", "inhibition": "5% [at 7.5 µM]"}
{"smiles": "CCN1CCN(c2nc(-c3ccc(Cl)cc3)cc(C(F)(F)F)n2)CC1", "inhibition": "-3.5% [at 6 µM]"}
{"smiles": "COc1cccc(-c2cc(C(F)(F)F)nc(N3CCN(Cc4ccccc4)CC3)n2)c1", "inhibition": "-16.6% [at 5.2 µM]"}
{"smiles": "COc1ccccc1N1CCN(c2nc(-c3ccc(F)cc3)cc(C(F)(F)F)n2)CC1", "inhibition": "-1.1% [at 5.1 µM]"}
{"smiles": "CC(=O)N1CCN(c2nc(-c3ccccc3)c3ccccc3n2)CC1", "inhibition": "2.3% [at 6.7 µM]"}
{"smiles": "O=C(c1ccccc1)N1CCN(c2nc(-c3ccccc3)c3ccccc3n2)CC1", "inhibition": "1.8% [at 5.6 µM]"}
{"smiles": "CCCC(CCC)C(=O)Nc1cc(-c2cn3cccnc3n2)ccc1OC", "inhibition": "-2% [at 6.1 µM]"}
{"smiles": "CCOC(=O)N1CCN(c2nc(-c3ccccc3)c3cc(C)ccc3n2)CC1", "inhibition": "-2.1% [at 5.9 µM]"}
{"smiles": "COc1ccc(-c2cn3cccnc3n2)cc1NC(=O)c1ccc(F)c(F)c1", "inhibition": "-1.7% [at 5.8 µM]"}
{"smiles": "COc1ccc(-c2cn3cccnc3n2)cc1NC(=O)c1ccccc1C(F)(F)F", "inhibition": "-3.2%"}
{"smiles": "COc1ccc(-c2cn3cccnc3n2)cc1NC(=O)COc1ccc(Cl)cc1", "inhibition": "-3.3%"}
{"smiles": "COc1cccc(-c2cc(C(F)(F)F)nc(N3CCN(C(c4ccccc4)c4ccccc4)CC3)n2)c1", "inhibition": "2.6% [at 4.4 µM]"}
{"smiles": "COc1ccc(-c2cn3cccnc3n2)cc1NC(=O)c1cc(Br)ccc1Cl", "inhibition": "-4% [at 4.9 µM]"}
{"smiles": "COc1ccccc1-c1cc(C(F)(F)F)nc(N2CCN(c3ccc(F)cc3)CC2)n1", "inhibition": "-2.5% [at 5.1 µM]"}
{"smiles": "O=C(O)CC1(CC(=O)N2CCN(c3nc(-c4ccccc4Cl)c4cc(Br)ccc4n3)CC2)CCCC1", "inhibition": "-1.2% [at 3.9 µM]"}
{"smiles": "COc1ccc(-c2cc(C#N)nc(N3CCN(c4ccccc4)CC3)n2)cc1", "inhibition": "2.6% [at 6 µM]"}
{"smiles": "COc1ccc(-c2cn3cccnc3n2)cc1NC(=O)c1cccc(F)c1", "inhibition": "-0.9% [at 6.1 µM]"}
{"smiles": "Fc1ccc(-c2cc(C(F)(F)F)nc(N3CCN(c4cccc(Cl)c4)CC3)n2)cc1", "inhibition": "5.6% [at 5.1 µM]"}
{"smiles": "CCOC(=O)N1CCN(c2nc(-c3ccc(C)cc3)cc(C(F)F)n2)CC1", "inhibition": "1.5% [at 5.9 µM]"}
{"smiles": "COc1ccc(-c2cn3cccnc3n2)cc1NC(=O)c1ccc(Br)cc1", "inhibition": "-0.1% [at 5.3 µM]"}
{"smiles": "CCOC(=O)N1CCN(c2nc(-c3ccccc3)cc(C(F)(F)F)n2)CC1", "inhibition": "1.5% [at 5.8 µM]"}
{"smiles": "CC(C)(C)OC(=O)N1CCN(c2nc(-c3ccccc3Cl)c3cc(Br)ccc3n2)CC1", "inhibition": "8.5% [at 4.4 µM]"}
{"smiles": "COc1ccc(-c2cn3cccnc3n2)cc1NC(=O)CCC1CCCCC1", "inhibition": "-4.2% [at 5.9 µM]"}
{"smiles": "COc1cccc(-c2cc(C(F)(F)F)nc(N3CCN(c4ccc(F)cc4)CC3)n2)c1", "inhibition": "1.7% [at 5.1 µM]"}
{"smiles": "Cc1ccccc1C(=O)N1CCN(c2nc(-c3ccccc3)c3cc(Cl)ccc3n2)CC1", "inhibition": "-3.4% [at 5 µM]"}
{"smiles": "FC(F)(F)c1nc(N2CCN(Cc3ccccc3)CC2)nc2c1CCCCC2", "inhibition": "0.9% [at 5.7 µM]"}
{"smiles": "COc1ccc(-c2nc(N3CCN(Cc4ccc(Cl)cc4)CC3)[nH]c(=O)c2C#N)cc1", "inhibition": "-5.9% [at 5.1 µM]"}
{"smiles": "CC(N)C(=O)N1CCN(c2nc(-c3ccccc3)c3cc([N+](=O)[O-])ccc3n2)CC1", "note": "(stereo not drawn)", "inhibition": "-1.4% [at 5.5 µM]"}
{"smiles": "COc1ccc(C2CC(=O)c3cnc(N4CCN(Cc5ccc6c(c5)OCO6)CC4)nc3C2)cc1OC", "note": "(stereo not drawn)", "inhibition": "-0.9% [at 4.4 µM]"}
{"smiles": "Cc1ccc2nc(N3CCN(c4ccccc4Cl)CC3)nc(-c3ccccc3)c2c1", "inhibition": "-6%"}
{"smiles": "COc1ccc(-c2cn3cccnc3n2)cc1NC(=O)c1cccc(C(F)(F)F)c1", "inhibition": "-2%"}
{"smiles": "CN1CCN(c2nc(-c3ccccc3)c3cc(Cl)ccc3n2)CC1", "inhibition": "6.1% [at 6.6 µM]"}
{"smiles": "COc1ccc(-c2cn3cccnc3n2)cc1NC(=O)c1cccc(C)c1", "inhibition": "-4.1% [at 6.2 µM]"}
